Only some compounds are listed: those with a hit (about 10% of all), similar ones and a draw of the others.
3T3 cytotox – Cytotoxic Profiling in NIH 3T3 Cell Line of Diverse Libraries Using Quantitative High-Throughput Screening. NIH 3T3 viability, CellTiter-Glo ATP luminescence, 48-72 h. Potency, µM (titrated, usually from 96.7 µM), for the others: top-dose activity change, negative = cytotoxicity, hits mostly inhibitors. 94,000 tested, 4.3% active. AID 1345082, 2018; also: nearly all actives have a fitted effect of over 55% in size
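Cells were seeded at 400 per well, treated with pin-transferred compound, and kept 48 or 72 hr at 37 °C before CellTiter-Glo addition and luminescence imaging of cellular ATP.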
Luciferase inh – Firefly luciferase inhibition profiling of diverse chemical library using quantitative high-throughput screening. Potency, µM (titrated, usually from 115 µM), usual class: inhibitors. 76,000 tested, 2.5% active. purified P. pyralis luciferase, luminescence, biochemical; also: nearly all actives have a fitted effect of over 65% in size
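Biochemical qHTS: compound (6-point titration) added to 10uM D-luciferin plus 10uM ATP in Tris acetate pH 7.5 buffer with Mg, Tween-20 and BSA, then purified enzyme at 10nM; light output imaged.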
GPT2 inh – Primary qHTS assay for inhibitors of Glutamate pyruvate transaminase 2 (GPT2); 100,000 tested, 0.25% active; Recombinant GPT2, coupled pyruvate oxidase/HRP Amplex Red fluorescence; Alanine aminotransferase 2 (Homo sapiens), Q8TD30; AID 1671188, 2021; Potency, µM (titrated, usually from 57.7 µM), for the others: at the top dose activity change, negative = inhibition, most hits filed as inhibitors; also: nearly all actives have a fitted effect of over 60% in size
Target sequence (Q8TD30 whole entry, looked up): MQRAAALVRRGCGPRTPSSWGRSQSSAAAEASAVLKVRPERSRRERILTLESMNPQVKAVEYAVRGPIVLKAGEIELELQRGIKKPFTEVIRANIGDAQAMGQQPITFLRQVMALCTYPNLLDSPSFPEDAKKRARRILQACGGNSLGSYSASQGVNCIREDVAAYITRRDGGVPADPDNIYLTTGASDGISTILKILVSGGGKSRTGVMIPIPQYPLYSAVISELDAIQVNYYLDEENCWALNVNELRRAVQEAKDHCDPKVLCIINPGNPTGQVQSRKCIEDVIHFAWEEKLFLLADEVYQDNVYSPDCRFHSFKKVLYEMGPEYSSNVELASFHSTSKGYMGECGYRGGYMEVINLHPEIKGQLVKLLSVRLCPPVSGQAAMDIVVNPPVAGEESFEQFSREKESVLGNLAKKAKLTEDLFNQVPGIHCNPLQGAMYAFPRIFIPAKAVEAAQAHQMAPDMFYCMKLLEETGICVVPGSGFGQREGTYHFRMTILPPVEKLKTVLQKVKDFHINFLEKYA
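Fluorescence read-out: pyruvate from GPT2 turnover coupled to pyruvate oxidase, HRP and Amplex Red (0.2mM ThPP, 0.2U/mL PO and HRP, 50uM Amplex final). Substrates 250uM a-KG, 2mM L-alanine; enzyme 10ng/uL; 30 min RT.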
HEK cytotox – Cytotoxic Profiling in HEK 293 Cell Line of Diverse Libraries Using Quantitative High-Throughput Screening; Potency, µM (highest dose often 115 µM), inactives show top-dose activity change, negative = cytotoxicity, actives largely listed as inhibitors; HEK 293 viability, ATP luminescence (CellTiter-Glo), 48-72 h; 94,000 tested, 6.6% active; also: nearly all actives have a fitted effect of over 60% in size
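HEK 293 seeded at 250 cells/well receive compound via pintool. After 48 or 72 hr at 37 degree Celsius, 5% CO2 and 95% humidity, CellTiter-Glo is dispensed and luminescence read following 10 min at room temperature.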
NPR1 antag – Natriuretic polypeptide receptor (hNpr1) antagonism - Primary qHTS. HEK293 hNpr1 GloSensor cGMP, ANP-stimulated luminescence. Potency, µM (doses to about 46.3 µM), for the others: at the highest dose activity change, negative = inhibition, actives largely listed as inhibitors. 76,000 tested, 1.6% active. AID 1347048, 2019; calls by dose curve; also: nearly all actives have a fitted effect of over 60% in size
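Compound pre-incubated 30 min at room temperature on GloSensor-loaded HEK293 cells stably carrying hNpr1 and the pGS-40F cGMP biosensor. Stimulation uses hNppA at 0.1 nM final; luminescence is taken at baseline and 20 min post-agonist.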
An asterisk follows results filed as active; i = inactive; u = inconclusive; x = no result given; [ ] = remark or other dose. Unless noted, calls follow the shape of the dose curve; as a rule, active = well fitted curve in the direction sought with a large enough effect; inconclusive = small, poorly fitted or top-dose-only effect, or another doubt; inactive = no such curve, though single readings can be large; an effect the other way counts as inactive or inconclusive. % is scaled to controls: 0 for no effect and ±100 for the full control effect; potency is read from the fitted curve at half-maximal effect.

SMILES | 3T3 cytotox | Luciferase inh | GPT2 inh | HEK cytotox | NPR1 antag
CCc1ccc(N2CC(c3noc(-c4ccc(OC)nc4OC)n3)CC2=O)cc1 (stereo not given) | u | i | 0.5% | 44.7µM* | -19.7%
COc1cccc(CNC(=O)[C@@H]2C[C@@H](O)CN2C2CCN(C(=O)Cc3cccc(F)c3)CC2)c1 | -11.1% | i | i | -7.1% | 0.7%
Cc1cccc(OCC(=O)N2CCCN(c3cc(-c4ccc(Cl)cc4)[nH]n3)CC2)c1 | 25.1µM* | i | -16.0% | u | u
Cc1ccc(-c2cc3c(=O)n(CCNC(=O)c4ccc[nH]c4=O)ccn3n2)cc1C | -17.0% | 7.94µM* | i | -7.1% | -13.9%
O=C(Cc1c[nH]c2ncc(-c3ccccc3)cc12)NCc1ccncc1 | 28.2µM* | i | 0.5%[88.5 µM] | u | 1.9%[70.6 µM]
O=c1cc(-c2ccncc2)oc2c(-c3cccc(CO)c3)nccc12 | 44.7µM* | i | i | -25.7%[172 µM] | 5.2%[70.6 µM]
Cc1ccc(S(=O)(=O)N[C@H]2CC(C)(C)[C@@H]3C[C@@](C)(O)CC[C@]23CCC(=O)NCCc2c[nH]c3ccccc23)cc1 | 79.4µM* | i | i | u | 3.8%
CCOC(=O)C1(Cc2ccccc2C(F)(F)F)CCN(Cc2ccccn2)CC1 | u | i | u | 39.8µM* | -1.3%
O=C(C1CCCC1)N1CCC(Oc2cnc3c(ccn3-c3cncnc3)c2)CC1 | u | i | -0.1%[88.5 µM] | u | 1.0%[70.6 µM]
O=C(Nc1ccccc1)c1cnc2n1CCN(Cc1cccc(OC(F)(F)F)c1)CC2 | u | i | 2.7%[88.5 µM] | u | -8.8%[70.6 µM]
O=C(O)CCn1ncc2cc(OCC3CCN(C(=O)Oc4ccccc4)CC3)ccc21 | 28.2µM* | i | 0.7%[88.5 µM] | -2.7%[172 µM] | x
CCC(O)CNC(=O)c1cn2cc(-c3ccc(F)cc3)n(CC=C(C)C)c(=O)c2n1 (stereo not given) | -0.3% | i | 3.2% | -7.3% | 2.5%
COc1ccc(C(=O)N2CCCN(c3nnc4ccccn34)CC2)cc1F | -24.9% | i | -14.5% | 4.3% | 4.9%
COc1ccc(-c2cnc3[nH]cc(CC(=O)NCc4cnccn4)c3c2)cc1 | 31.6µM* | u | 0.6%[88.5 µM] | u | 1.1%[70.6 µM]
O=C(O)c1cccc(-c2n[nH]c3c2CC(=O)N(CCOc2ccccc2)C3)c1 | u | i | -13.2%[88.5 µM] | 1.9%[172 µM] | -0.6%[70.6 µM]
Fc1ccccc1-c1n[nH]c2c1CN(Cc1cccn1-c1nccs1)CC2 | -34.5% | i | i | u | -10.6%
CC(C)(C)CC(=O)NCCc1noc(-c2ccccc2)n1 | -25.2% | i | i | -8.8% | 3.4%
O=C(N[C@@H]1CN(Cc2cccc(F)c2)C[C@H]1CO)c1ccccc1 | u | i | 0.8% | 7.08µM* | 5.4%
O=C(c1ccc2ncccc2c1)N1CCCN(c2cc(-c3ccc(Cl)cc3)[nH]n2)CC1 | u | i | -21.5% | 35.5µM* | u
O=C(Nc1ccc(Cl)cc1)N1Cc2[nH]cnc2C[C@H]1c1nc(-c2ccc(F)c(Cl)c2)no1 | 25.1µM* | 7.94µM* | 2.0% | u | u
CCc1ccccc1NC(=O)c1cc2c(N3CCSCC3)nc(C)cn2n1 | u | i | 1.5% | u | 5.8%
CC(C)(C)c1cc(C[C@H]2CNCC[C@H]2CC(=O)Nc2ccccc2)no1 | 112µM* | i | 0.8%[88.5 µM] | u | -16.5%[70.6 µM]
CC(C)C[C@@H]1N[C@H](C(=O)O)Cc2cn(Cc3nccn3C)c3cccc1c23 | -11.3% | i | u | -7.6% | -6.8%
COc1cccc(-c2cc(C(=O)Nc3cccc(C(F)(F)F)c3)c3cnn(C)c3n2)c1 | u | x | x | 31.6µM* | x
c1cncc(O[C@H]2COCCN(C3CCC3)C2)c1 | 50.1µM* | i | 1.2%[88.5 µM] | u | 1.1%[70.6 µM]
SMILES | 3T3 cytotox | Luciferase inh | GPT2 inh | HEK cytotox | NPR1 antag
COCCC(=O)N1CC(F)(F)C[C@H]1c1nc(-c2ccncc2)no1 | i | i | i | -2.8% | 0.7%
COc1ccc(-c2nc(CN3CC[C@H]4CC[C@@H](C3)N4)c(C)o2)c(OC)c1C | u | i | i[11.5 µM] | u | -1.1%
Cc1ccc(-c2noc([C@@H]3C[C@@H](O)CN3Cc3ccc(C(=O)O)cc3)n2)cc1F | 0.7%[138 µM] | 50.1µM* | 2.8%[88.5 µM] | -11.1%[172 µM] | -2.6%[70.6 µM]
Cc1ccccc1NC(=O)N1CCC(N(CCC(C)C)C2CCOCC2)CC1 | i | i | i | -1.3% | -4.6%
O=C(NCc1cccs1)c1ccc2c(c1)N(C(=O)c1ccc(F)cc1)CC2 | u | i | i | u | -13.3%
COCCN1C(=O)[C@@H]2C[C@@H](CN2Cc2ccc(C(F)(F)F)cc2)Oc2ccccc21 | u | i | u | 79.4µM* | -1.9%[70.6 µM]
COc1ccc(Nc2ccnc(N3CCC(NC(=O)c4cccc(OC)c4)CC3)n2)cc1 | u | x | i | 35.5µM* | x
CC1=COC(OC2OC(CO)C(O)C(O)C2O)C2C(CO)CC(OC(=O)/C=C/c3ccc(O)cc3)C12 (stereo not given) | x | x | i | x | x
CC(C)c1noc(C2CCCN(Cc3cn(C(C)C)c4ccccc34)CCC(=O)NCC2)n1 (stereo not given) | u | i | i | 39.8µM* | -6.7%
O=C(NCC1CC1)c1nc2c(o1)CCN(Cc1ccc3[nH]ccc3c1)CC2 | u | i | -5.8%[88.5 µM] | u | 1.7%[70.6 µM]
O=C(c1ccc(F)cc1F)N1CCN(c2cc(-c3ccc(F)cc3)[nH]n2)CC1 | u | i | i | 39.8µM* | u
COc1cccc(-c2ccc(CN3CCCC3C(=O)NCC3CC3)cc2)c1 (stereo not given) | u | x | -8.3% | 44.7µM* | x
Cn1ccc2c(C(=O)NCc3cccnc3)nc(-c3cncnc3)cc21 | 44.7µM* | i | -13.4%[88.5 µM] | -20.9%[172 µM] | 1.6%[70.6 µM]
COc1cc(F)ccc1-c1cc(C(=O)NCc2c(C)cc(C)[nH]c2=O)c2c(c1)ncn2C | 25.1µM* | u | -4.2%[88.5 µM] | u | 4.3%[70.6 µM]
O=C1Nc2ccc(-c3cccc(C(F)(F)F)c3)cc2C(=O)N2CCN(C(=O)c3cccnc3)C[C@H]12 | -18.8% | i | 4.6% | u | -4.3%
C=CCCC(=O)N1CCC2(CC1)[C@H](C(=O)OCC)[C@@H](OC)C(=O)N2C | u | x | x | -3.8% | x
